Results published in PubChem BioAssay (Tox21).
Results filed as inconclusive are left out. The source made the active and inactive calls. Unless noted, the call rests on the fitted dose curve; in most records, active means well fitted curve in the direction sought with a large enough effect in the repeat runs; inconclusive means weak or mixed curves; inactive means no such curve, though single readings can be large; an effect the other way counts as inactive or inconclusive.

Key:
[1] = qHTS assay for small molecule agonists of the p53 signaling pathway (AID 651631; calls by dose curve; further: nearly all actives have a fitted effect of over 15% in size)
Procedure, shortened: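 Readout was fluorescence from the LiveBLAzer FRET substrate, applied for 2 h at room temperature after 16 h compound exposure at 37 °C. Cells were the p53RE-bla HCT-116 line, with beta-lactamase driven by p53 response elements.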

[2] = qHTS assay for small molecules that induce genotoxicity in human embryonic kidney cells expressing luciferase-tagged ATAD5 (AID 651632); further: nearly all actives have a fitted effect of over 15% in size
Procedure, shortened: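 A rise in luciferase signal from ATAD5-tagged HEK293T cells marks genetic stress. Cells were exposed to compounds for 16 hr at 37C, 5% CO2, then luciferase was quantified after a 30 min room-temperature incubation with Amplite.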

[3] = qHTS assay for small molecule agonists of the p53 signaling pathway - cell viability (AID 651633; calls by dose curve; further: series mostly up to about 83 µM; nearly all actives have a fitted effect of over 30% in size)
Procedure, shortened: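 p53RE-bla cells were treated with compound for 16 hours at 37 C. Cytotoxicity was then measured as CellTiter-Glo luminescence after 30 min at room temperature.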

[4] = qHTS assay for small molecule disruptors of the mitochondrial membrane potential - cell viability (AID 720634; calls by dose curve;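 further: human HepG2 liver cancer cells; series mostly up to about 83 µM; nearly all actives have a fitted effect of over 20% in size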)
Procedure, shortened: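 Cytotoxicity was quantified from ATP content by CellTiter-Glo luminescence in the same wells as the MMP dye read-out. HepG2 (2,000 cells/well) were plated overnight and exposed to compounds for 1 hr at 37 C.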

[5] = qHTS assay for small molecule disruptors of the mitochondrial membrane potential (AID 720635); further: potency means the concentration at half of the fitted maximal effect
Procedure, shortened: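 HepG2 cells exposed to compound 1 hr at 37C, then Mito-MPS dye 30 min. Ratio read of aggregate (540/590 nm) versus monomer (490/535 nm) fluorescence.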

[6] = qHTS assay to test for compound auto fluorescence at 590 nm (red) in HepG2 cells (AID 720674)
Procedure, shortened: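 HepG2 cells, 2,000 per well in MEM with 10% FBS, attached overnight at 37 C, then got 23 nL compound or DMSO. After 1 hr at 37 C, 5% CO2, red fluorescence was read at 540/590 nm against Rose Bengal sodium as reference.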

[7] = qHTS assay to test for compound auto fluorescence at 460 nm (blue) in HEK293 cells (AID 720678)
Procedure, shortened: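 Auto fluorescence in the blue band was quantified as triamterene equivalency. HEK293 cells were seeded at 2,000/well, dosed after a 4-5 hr attachment, and kept overnight at 37C before the 405/460 nm reading.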

[8] = qHTS assay to test for compound auto fluorescence at 590 nm (red) in HEK293 cells (AID 720679)
Procedure, shortened: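 Autofluorescence equivalency to Rose Bengal sodium, 540/590nm, in HEK293 cells exposed overnight to 23 nL compound per well.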

[9] = qHTS assay to test for compound auto fluorescence at 460 nm (blue) in HEK293 cell free culture (AID 720681)
Procedure, shortened: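 Compounds were added to cell-free DMEM with 10% FBS and fluorescence read directly. The blue channel used 405 nm excitation and 460 nm emission, with triamterene as the reference fluorophore.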

[10] = qHTS assay to test for compound auto fluorescence at 535 nm (green) in HEK293 cell free culture (AID 720682)
Procedure, shortened: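 Compounds were pin-transferred into cell-free DMEM with 10% FBS, and green fluorescence was read at excitation 485 nm and emission 535 nm. Intensities were expressed as fluorescein-equivalent values.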

[11] = qHTS assay to test for compound auto fluorescence at 590 nm (red) in HepG2 cell free culture (AID 720684)
Procedure, shortened: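 Rose Bengal sodium served as the reference for red signal. Test compounds were dispensed into serum-containing MEM (10% FBS) without cells, and plates were read at 540/590 nm.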

[12] = qHTS assay to test for compound auto fluorescence at 460 nm (blue) in HepG2 cell free culture (AID 720685)
Procedure, shortened: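 Cell-free plates of MEM plus 10% FBS received 23 nL compound or DMSO vehicle; blue-channel (405/460 nm) intensity scored against triamterene as reference fluorophore.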

[13] = qHTS assay to test for compound auto fluorescence at 535 nm (green) in HepG2 cell free culture (AID 720686)
[14] = biological target: Glucocorticoid receptor (Homo sapiens) (UniProt P04150); experiment: qHTS assay to identify small molecule agonists of the glucocorticoid receptor (GR) signaling pathway (AID 720691; active means well fitted activation curve with a large enough effect in the signal ratio in the repeat runs, not every such curve was filed as active; the % refers to the signal ratio)
Chain of Glucocorticoid receptor (Homo sapiens) (P04150 whole entry, looked up): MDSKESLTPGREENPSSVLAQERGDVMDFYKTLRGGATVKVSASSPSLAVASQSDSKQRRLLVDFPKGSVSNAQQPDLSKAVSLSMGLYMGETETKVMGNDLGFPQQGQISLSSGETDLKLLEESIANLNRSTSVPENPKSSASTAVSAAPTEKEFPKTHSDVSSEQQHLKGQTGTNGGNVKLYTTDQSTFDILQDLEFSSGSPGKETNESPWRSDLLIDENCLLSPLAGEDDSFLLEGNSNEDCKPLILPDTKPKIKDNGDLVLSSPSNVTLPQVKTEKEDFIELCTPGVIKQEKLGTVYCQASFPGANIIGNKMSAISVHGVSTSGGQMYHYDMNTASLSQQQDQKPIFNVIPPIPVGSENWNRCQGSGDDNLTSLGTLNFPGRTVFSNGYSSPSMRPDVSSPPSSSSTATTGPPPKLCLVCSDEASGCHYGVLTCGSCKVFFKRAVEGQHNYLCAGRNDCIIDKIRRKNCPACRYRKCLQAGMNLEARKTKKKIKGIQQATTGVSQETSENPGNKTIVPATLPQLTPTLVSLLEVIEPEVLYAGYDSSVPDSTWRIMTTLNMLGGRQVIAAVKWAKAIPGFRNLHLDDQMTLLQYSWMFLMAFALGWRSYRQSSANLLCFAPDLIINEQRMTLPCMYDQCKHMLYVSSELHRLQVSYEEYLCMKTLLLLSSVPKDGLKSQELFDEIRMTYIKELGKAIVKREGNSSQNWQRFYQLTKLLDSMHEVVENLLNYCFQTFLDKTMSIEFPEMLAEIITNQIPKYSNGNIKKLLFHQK
Procedure, shortened: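 Agonist-mode qHTS in HeLa cells stably expressing a glucocorticoid-response-element beta-lactamase reporter. Fluorescence intensity read with FRET substrate (2 h, room temperature) after 18 h compound treatment at 37 C.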

[15] = biological target: Glucocorticoid receptor (Homo sapiens) (UniProt P04150); experiment: qHTS assay to identify small molecule antagonists of the glucocorticoid receptor (GR) signaling pathway (AID 720692; active means well fitted inhibition curve with a large enough effect in the signal ratio in the repeat runs, not every such curve was filed as active; the % refers to the signal ratio)
Procedure, shortened: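 Inhibition of dexamethasone-driven (5 nM final) beta-lactamase expression was measured in GRE-reporter HeLa cells over 18 h at 37C. Fluorescence was read after 2 h with the B/G FRET substrate at room temperature.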

[16] = qHTS assay to test for compound auto fluorescence at 535 nm (green) in HEK293 cells (AID 720680)
[17] = qHTS assay to test for compound auto fluorescence at 460 nm (blue) in HepG2 cells (AID 720687)
Procedure, shortened: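 HepG2 cells in MEM with 10% FBS, attached overnight at 37 C, were exposed to compound or DMSO for 1 hr at 37 C, 5% CO2. Blue fluorescence was read at 405/460 nm, with triamterene as reference fluorophore.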

[18] = qHTS assay to test for compound auto fluorescence at 535 nm (green) in HepG2 cells (AID 720675)
[19] = qHTS assay to test for compound auto fluorescence at 590 nm (red) in HEK293 cell free culture (AID 720683)
Procedure, shortened: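 Cell-free wells of DMEM with 10% FBS received compound, and intrinsic fluorescence was read at excitation/emission 540/590 nm. Values expressed as equivalence to Rose Bengal sodium.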
On the % scale 0 is the no-effect control and ±100 the full control effect.

O=C(CO)[C@@H](O)[C@H](O)[C@@H](O)CO
inactive: Potency [1] | Potency [2] | Potency [3] | outcome [4] | Potency [5] | outcome [6] | outcome [7] | outcome [8] | outcome [9] | outcome [10] | outcome [11] | outcome [12] | outcome [13] | Potency [14] | Potency [15]

C=CN1CCCCCC1=O
inactive: Potency [1] | Potency [2] | Potency [3] | outcome [4] | Potency [5] | outcome [6] | outcome [8] | outcome [16] | outcome [9] | outcome [10] | outcome [11] | outcome [12] | outcome [13] | outcome [17] | Potency [14] | Potency [15]

COC(=O)Nc1ccc(Cl)c(Cl)c1
inactive: Potency [1] | Potency [2] | Potency [3] | outcome [6] | outcome [18] | outcome [7] | outcome [8] | outcome [16] | outcome [9] | outcome [10] | outcome [19] | outcome [11] | outcome [12] | outcome [13] | outcome [17] | Potency [14]
active: Potency [5] 60.8 µM

CCC(=O)OCc1ccccc1
inactive: Potency [1] | Potency [2] | Potency [3] | outcome [4] | outcome [7] | outcome [8] | outcome [16] | outcome [9] | outcome [10] | outcome [19] | outcome [11] | outcome [12] | outcome [13] | outcome [17] | Potency [14] | Potency [15]

CC(C(=O)O)c1cccc(Oc2ccccc2)c1 (stereo not drawn)
inactive: Potency [1] | Potency [2] | Potency [3] | outcome [4] | Potency [5] | fluorescence, relative to Rose Bengal [6] -0.601% [at 18.6 µM] | fluorescence, % of triamterene [7] 0.0483% [at 18.6 µM] | fluorescence, % of fluorescent control [8] -0.0737% [at 18.6 µM] | fluorescence, % of fluorescein [16] 0.0474% [at 18.6 µM] | fluorescence, % of fluorescent control [9] -0.022% [at 18.6 µM] | activity change [10] 0.0987% [at 18.6 µM] | fluorescence, % of Rose Bengal [11] 0.647% [at 18.6 µM] | fluorescence, % of fluorescent control [12] -0.0014% [at 18.6 µM] | fluorescence, % of fluorescein control [13] 0.0607% [at 18.6 µM] | fluorescence, % of fluorescent control [17] -0.0143% [at 18.6 µM]

CC(C)(C)C(=O)Oc1ccc(S(=O)(=O)Nc2ccccc2C(=O)NCC(=O)O)cc1
inactive: Potency [1] | Potency [2] | Potency [3] | outcome [4] | Potency [5] | outcome [7] | outcome [8] | outcome [16] | outcome [9] | outcome [10] | outcome [19] | outcome [11] | outcome [12] | outcome [13] | outcome [17]

CCOC(=O)c1cnc2c(cnn2CC)c1NN=C(C)C
inactive: Potency [1] | Potency [2] | Potency [3] | outcome [4] | outcome [6] | outcome [18] | outcome [7] | outcome [8] | outcome [16] | outcome [10] | outcome [19] | outcome [11] | outcome [12] | outcome [13] | outcome [17]

CC(C)CC(C)(N)C#N (stereo not drawn)
inactive: Potency [1] | Potency [2] | Potency [3] | outcome [4] | outcome [6] | outcome [8] | outcome [16] | outcome [9] | outcome [10] | outcome [19] | outcome [11] | outcome [12] | outcome [13] | outcome [17]
